Experimental data: the supplement of paper PMC6897291

System: RIVA
Assay: growth inhibition by drug plus 177Lu-lilotomab satetraxetan (1 - RLU/untreated control) (fraction); higher = stronger inhibition
Conditions: 177Lu-lilotomab satetraxetan 0.5 ug/ml
Experimental: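 RIVA (RI-1) ABC-DLBCL cells were pretreated or not for 18 h with 0.5 ug/ml 177Lu-lilotomab satetraxetan (600 MBq/mg), washed and seeded (3000 cells/well) on 384-well plates pre-printed with the Selleck Cambridge Cancer Compound library. Viability was read by RealTime-Glo luminescence on days 3-6 after seeding. Effect = 1 - RLU/mean RLU of the 48 untreated no-drug control wells per plate; Bliss score = (M-E)/(1-Fa).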

Row | Structure (SMILES) | growth inhibition by drug plus 177Lu-lilotomab satetraxetan (10 nM, time (day): 3) | growth inhibition by drug plus 177Lu-lilotomab satetraxetan (10 nM, time (day): 4) | growth inhibition by drug plus 177Lu-lilotomab satetraxetan (10 nM, time (day): 5) | growth inhibition by drug plus 177Lu-lilotomab satetraxetan (10 nM, time (day): 6) | growth inhibition by drug plus 177Lu-lilotomab satetraxetan (100 nM, time (day): 3) | growth inhibition by drug plus 177Lu-lilotomab satetraxetan (100 nM, time (day): 4) | growth inhibition by drug plus 177Lu-lilotomab satetraxetan (100 nM, time (day): 5) | growth inhibition by drug plus 177Lu-lilotomab satetraxetan (100 nM, time (day): 6)
1 | CCOc1ccc(Nc2nc(-c3c(C)nc4ccccn34)cs2)cc1 | 0.559 | 0.602 | 0.61 | 0.62 | 0.945 | 0.965 | 0.97 | 0.973
2 | CO[C@H]1C[C@@H]2CC[C@@H](C)[C@@](O)(O2)C(=O)C(=O)N2CCCC[C@H]2C(=O)O[C@H]([C@H](C)C[C@@H]2CC[C@@H](O)[C@H](OC)C2)CC(=O)[C@H](C)/C=C(\C)[C@@H](O)[C@@H](OC)C(=O)[C@H](C)C[C@H](C)/C=C/C=C/C=C/1C [Rapamycin (Sirolimus)] | 0.839 | 0.875 | 0.88 | 0.873 | 0.829 | 0.867 | 0.88 | 0.878
3 | O=C(/C=C/c1cccc(S(=O)(=O)Nc2ccccc2)c1)NO [Belinostat (PXD101)] | 0.503 | 0.586 | 0.594 | 0.603 | 0.934 | 0.935 | 0.938 | 0.945
4 | CCN(CC)CCCCNc1ncc2cc(-c3cc(OC)cc(OC)c3)c(NC(=O)NC(C)(C)C)nc2n1 | 0.539 | 0.564 | 0.587 | 0.597 | 0.393 | 0.447 | 0.445 | 0.439
5 | CNC(=O)c1ccccc1Sc1ccc2c(/C=C/c3ccccn3)n[nH]c2c1 [Axitinib] | 0.405 | 0.507 | 0.522 | 0.533 | 0.439 | 0.479 | 0.492 | 0.484
